# Bioassay records: PubChem BioAssay, several laboratories
# NCOA3 inh: SRC3 coactivator transcriptional activity inhibitors, primary screen, cell-based, luminescence; inhibition, % at 3.6 µM; actives 0.17% (n = 360,000); HEK293 GAL4-SRC3 luciferase reporter; AID 588352, 2011; Nuclear receptor coactivator 3 (Homo sapiens), Q9Y6Q9;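 active means inhibition above a per-campaign cutoff, the mean of all compounds plus 3 SD, cut at about 60% in these data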;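 further: 0% = DMSO-treated cells and 100% = gossypol-treated cells at 36 µM; higher means less SRC3-driven luciferase light from the GAL4 reporter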
# Shn3 inh set2: reduction of Shn3 3'UTR firefly luciferase signal, primary screen, Schnurri-3 inhibitor project, cell-based, Clone20 osteoblasts, set 2. actives 0.52% (n = 360,000). Clone20 osteoblast Shn3 3'UTR firefly luciferase, 24 h. AID 588674, 2011. inhibition, % at 12.5 µM;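 active means mean inhibition of at least 75% with every replicate also reaching 75%; inconclusive means mean inhibition at least 75% but some replicate below; inactive means mean inhibition below 75%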;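 further: 0% = median of neutral control wells and 100% = pilot-screen positive control compound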
# LRH-1 inv ag: LRH-1 (NR5A2) inverse agonists, primary screen, cell-based, luminescence, HEK293T, StAR-luciferase reporter; LRH-1 transfected, 24 h; inhibition, % at 3.6 µM; actives 0.13% (n = 360,000); AID 602396, 2012;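 active means inhibition above the mean inhibition of all tested compounds plus 3 SD, cut at about 73% in these data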;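 further: 0% = DMSO wells and 100% = reporter-only cells lacking LRH-1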
# EBV LMP1 NFkB: EBV LMP1-driven NF-kappaB luciferase reporter inhibitors, primary screen, cell-based, luminescence, single point; LMP1-induced NF-kappaB luciferase reporter cells; inhibition, % at 12.5 µM; actives 0.69% (n = 350,000); AID 504558, 2011; in the data active means inhibition above about 41%; inconclusive means no clear call, values can overlap the other calls;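 further: 0% = neutral control wells and 100% = reference inhibitor control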
# NCOA2 inhibitor: inhibition of GAL4-SRC2 driven luciferase reporter, primary screen, SRC2 inhibitor project, cell-based, luminescence. Nuclear receptor coactivator 2 (Homo sapiens), Q15596. HEK293 GAL4-SRC2 luciferase reporter. inhibition, % at 9 µM. actives 0.17% (n = 370,000). AID 651957, 2012;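 active means inhibition above the mean inhibition of all tested compounds plus 3 SD, set per campaign, cut at about 52% in these data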;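 further: 0% = DMSO treated cells and 100% = cells given Gossypol at 36 µM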
# SRC1 inh: SRC1 coactivator transcriptional activity inhibitors, primary screen, cell-based, luminescence | inhibition, % at 3.6 µM | actives 0.12% (n = 360,000) | AID 588354, 2011 | Nuclear receptor coactivator 1 (Homo sapiens), Q15788 | HEK293 GAL4-SRC1 luciferase reporter;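 active means inhibition above the campaign mean plus 3 SD, with each screening campaign given its own cutoff, cut at about 60% in these data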;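 further: 0% = DMSO treated cells and 100% = gossypol at 36 µM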
# Target sequence (Q15788 whole entry, looked up, the tested form may be a part): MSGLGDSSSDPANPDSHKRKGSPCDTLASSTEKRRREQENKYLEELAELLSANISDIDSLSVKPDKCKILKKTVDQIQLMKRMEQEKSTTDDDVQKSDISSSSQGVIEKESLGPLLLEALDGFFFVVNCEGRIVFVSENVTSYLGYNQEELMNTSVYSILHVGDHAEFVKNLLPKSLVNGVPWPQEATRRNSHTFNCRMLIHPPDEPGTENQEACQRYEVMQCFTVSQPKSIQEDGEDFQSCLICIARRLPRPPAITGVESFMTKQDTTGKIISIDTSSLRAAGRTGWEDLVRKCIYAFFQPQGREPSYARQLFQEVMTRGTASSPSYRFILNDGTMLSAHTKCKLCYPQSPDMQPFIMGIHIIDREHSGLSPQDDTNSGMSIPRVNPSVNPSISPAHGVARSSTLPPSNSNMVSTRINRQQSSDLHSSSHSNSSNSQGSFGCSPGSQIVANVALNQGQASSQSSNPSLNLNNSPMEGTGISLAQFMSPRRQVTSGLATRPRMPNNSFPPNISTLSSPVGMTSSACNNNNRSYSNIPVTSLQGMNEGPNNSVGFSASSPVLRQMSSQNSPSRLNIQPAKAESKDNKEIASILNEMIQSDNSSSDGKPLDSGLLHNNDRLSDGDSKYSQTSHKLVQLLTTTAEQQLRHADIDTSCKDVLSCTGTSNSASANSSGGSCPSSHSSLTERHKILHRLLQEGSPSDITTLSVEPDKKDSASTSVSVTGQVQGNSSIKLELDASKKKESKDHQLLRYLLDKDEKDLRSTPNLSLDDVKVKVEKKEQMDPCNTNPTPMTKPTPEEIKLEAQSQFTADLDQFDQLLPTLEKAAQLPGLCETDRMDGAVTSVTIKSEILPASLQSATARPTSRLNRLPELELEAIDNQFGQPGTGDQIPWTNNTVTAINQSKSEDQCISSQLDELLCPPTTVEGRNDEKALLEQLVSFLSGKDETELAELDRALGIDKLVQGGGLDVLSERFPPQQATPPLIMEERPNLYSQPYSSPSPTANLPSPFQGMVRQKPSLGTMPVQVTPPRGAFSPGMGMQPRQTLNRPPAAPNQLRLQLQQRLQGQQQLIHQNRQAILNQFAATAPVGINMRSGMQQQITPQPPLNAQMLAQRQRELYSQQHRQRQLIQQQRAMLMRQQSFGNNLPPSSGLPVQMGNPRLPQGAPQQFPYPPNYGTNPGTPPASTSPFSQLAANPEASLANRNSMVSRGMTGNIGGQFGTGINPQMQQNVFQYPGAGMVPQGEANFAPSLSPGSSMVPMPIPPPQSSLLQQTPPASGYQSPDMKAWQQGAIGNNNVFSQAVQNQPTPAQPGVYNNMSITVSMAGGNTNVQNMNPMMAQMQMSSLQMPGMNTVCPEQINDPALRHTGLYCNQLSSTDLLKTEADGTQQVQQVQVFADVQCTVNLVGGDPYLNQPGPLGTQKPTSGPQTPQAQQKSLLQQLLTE
# * hit, by the source's call; ? = inconclusive; nt = no result shown. Only some compounds are listed: those with a hit (about 1.2% of all), similar ones and a draw of the others.
SMILES,NCOA3 inh,Shn3 inh set2,LRH-1 inv ag,EBV LMP1 NFkB,NCOA2 inhibitor,SRC1 inh
CCc1ccc(CN(C)C(=O)c2cc(COc3cccc4cnccc34)on2)cc1,34,86*,37,34,18,14
O=c1nc(N/N=C/C=C/c2ccccc2)cn[nH]1,-80,8,-91,47*,-45,-97
OCC1OC(n2cnc3c(NCCc4ccccc4)ncnc32)C(O)C1O (stereo unspecified),-57,-47,-7,7,-39,-83
Cc1cc([N+](=O)[O-])nn1Cc1ccc(C(=O)N/N=C/c2ccc(O)cc2O)cc1,77*,60,67,-20,17,56
Nn1c(SCC(=O)Nc2ccc(OCc3ccccc3)cc2)nnc1-c1cc(-c2ccc(F)cc2)n[nH]1,nt,nt,nt,nt,5,nt
Cc1cc(=O)[nH]c(NN=Cc2cc(Br)ccc2O)n1,51,74,4,56*,33,25
CC(C)c1ccc(NC(=O)c2ccc(-c3ccnn3C)c3ccoc23)cc1,-38,20,-13,nt,nt,-19
CCCCCc1ccc(OCCCC[n+]2ccccc2)c(CCCCC)c1,45,90*,42,55*,nt,-2
COc1ccc2c(CC(=O)OCC(=O)N(C)c3c(N)n(Cc4ccccc4)c(=O)[nH]c3=O)coc2c1,12,94*,12,4,10,-12
CCOC(=O)N1C(=O)C[C@](Sc2ccc(OC)cc2)(C(=O)N2CCOCC2)[C@H]1c1ccc(OC)cc1,nt,nt,nt,nt,-1,nt
CN1/C(=C/c2cccc[n+]2CCO)Sc2ccccc21,-5,-9,-5,-2,-39,7
COc1cccc2c1C(=O)c1c(O)c3c(c(O)c1C2=O)CC(O)(C(=O)CO)CC3OC1CC(N(C)C)C(O)C(C)O1 (stereo unspecified),85*,97*,97*,87*,58*,79*
CC[C@@]1(O)C(=O)OCc2c1cc1n(c2=O)Cc2cc3c(N)cccc3nc2-1,73*,36,91*,83*,47,58
O=C(Cc1coc2cc3c(cc12)CCC3)OCC(=O)N1CCCC1=O,26,15,12,16,54*,11
CCOC(=O)CC/C(C)=N\N=C1\SC(CC(=O)O)C(=O)N1c1ccccc1 (stereo unspecified),34,50,17,44*,-55,20
FC(F)(F)c1nc2ccccc2n2c(-c3ccc(Cl)cc3)nnc12,30,-2,13,53*,-7,6
O=C(O)c1c2c(nc3ccccc13)/C(=C/c1ccc(O)cc1)CC2,-22,16,-19,53*,-24,-23
O=C(c1sccc1Cl)N1CCC(n2nnc3ncccc32)CC1,nt,nt,nt,nt,-16,nt
O=S(=O)(c1ccccc1F)n1c(CN2CCOCC2)nc2ccccc21,nt,nt,nt,nt,15,nt
O=C(NN=Cc1ccccc1O)C(=O)Nc1ccc(F)cc1,nt,nt,nt,nt,16,nt
Cc1c(C(=O)N(Cc2ccccc2)C2CCS(=O)(=O)C2)oc2ccccc12 (stereo unspecified),-2,15,1,-2,0,-2
CC(C)(C)n1nnnc1C(c1cccs1)N1CCCC2(CCCCC2)C1 (stereo unspecified),9,85*,7,2,-3,4
COc1ccc(OC)c(CN2C(=O)CSCCC2(C)c2nnnn2C2CCCC2)c1 (stereo unspecified),nt,nt,nt,nt,2,nt
Cc1ccc(-n2nc(C(=O)NCc3ccc(C)o3)c3c4ccccc4n(C)c3c2=O)cc1,3,-4,-7,49*,-5,-9
Cc1c(C)n(CC(O)CN2CCCCC2)c2ccccc12 (stereo unspecified),-16,-15,-1,1,6,1
SMILES,NCOA3 inh,Shn3 inh set2,LRH-1 inv ag,EBV LMP1 NFkB,NCOA2 inhibitor,SRC1 inh
COC(=O)[C@]12C[C@H](CC(=O)NCCC(C)C)C(=O)N(Cc3cccc4ccccc34)C1=C[C@H](C(C)C)O[C@@H]2C1CC1,nt,nt,nt,nt,12,nt
COc1ccc(O)c(C(=O)c2cnn(-c3ccccc3)c2)c1,-34,-23,-34,-22,-34,-25
O=C(CCc1nc(-c2ccccc2F)no1)NCCc1ccc(F)cc1,nt,nt,nt,nt,-13,nt
COc1ccc(CN2CCCC(N3CCN(c4cccc(Cl)c4)CC3)C2)cc1OC (stereo unspecified),9,51,1,3,-11,-18
O=C(c1ccc(C#Cc2ccccc2)cc1)N1CCC(O)CC1,nt,nt,nt,nt,-51,nt
Cc1cc(Br)ccc1NC(=O)CNC(=O)CSc1ncccn1,10,-4,4,-6,-6,5
O=C1C(=C(I)I)c2ccccc2-c2ccccc21,-33,98*,44,12,86*,-77
O=[N+]([O-])c1cc(S(=O)(=O)C(F)(F)F)ccc1Sc1nc2ccccc2s1,16,98*,5,6,-3,-7
CCn1c(SC(C)C(=O)OC)nnc1-c1c[nH]c2ccccc12 (stereo unspecified),-24,-5,-2,75*,1,-21
Cc1cccc(N2CCN(C(=O)CSCc3c(C)noc3C)CC2)c1C,-7,85*,17,10,nt,10
CC1CCC/C(=C\c2ccc(O)cc2)C1=O (stereo unspecified),-8,-42,6,1,-45,-29
CC1(C)CC(NS(=O)(=O)c2ccc(F)cc2)CC(C)(C)N1,-25,14,12,43*,-7,-41
NC(=S)N/N=C/c1ncc(C(F)(F)F)cc1Cl,22,91*,32,?,nt,19
Nc1nc(N)c2cc([N+](=O)[O-])ccc2n1,1,-6,-4,-3,-11,-5
CCOC(=O)N1CCC(Nc2c(N3CCN(c4cc(Cl)ccc4C)CC3)c(=O)c2=O)CC1,1,3,16,7,0,7
O=C(c1ccco1)N1CCN(S(=O)(=O)/C=C/c2ccccc2)CC1,19,6,15,49*,2,-6
